Measured values: PubChem BioAssay (EPA / NIEHS)
The source made the active and inactive calls. Rule for the calls: active = hit-call score of the fitted dose curve at least 0.9, where 1 is the maximum; inactive = score below 0.9.

Assay: ATG_DR4_LXR_CIS: Attagene CIS-FACTORIAL HepG2 Assay for human Liver X Receptor (LXR), DR4 submotif (AID 2282929)
Conditions: HepG2 Attagene DR4 cis-reporter, mRNA transcription; actives raise or lower the signal
Procedure: ATG_CIS is a cell-based, multiplexed-readout assay that uses HepG2, a human liver cell line, with measurements taken at 24 hours after chemical dosing in a 24-well plate.ATG_DR4_LXR_CIS is one of 52 assay component(s) measured or calculated from the ATG_CIS assay. It is designed to make measurements of mRNA induction, a form of inducible reporter, as detected with fluorescence intensity signals by Reverse transcription polymerase chain reaction (RT-PCR) and Capillary electrophoresis technology.Data from the assay component ATG_DR4_LXR_CIS was analyzed into 1 assay endpoint. This assay endpoint, ATG_DR4_LXR_CIS, was analyzed with bidirectional fitting relative to DMSO as the negative control and baseline of activity. Using a type of inducible reporter, measures of mRNA for gain or loss-of-signal activity can be used to understand the reporter gene at the transcription factor-level as they relate to the gene NR1H2 and NR1H3. Furthermore, this assay endpoint can be referred to as a primary readout, because this assay has produced multiple assay endpoints where this one serves a reporter gene function. To generalize the intended target to other relatable targets, this assay endpoint is annotated to the nuclear receptor intended target family, where the subfamily is non-steroidal.
Human liver HepG2 cells are transiently transfected with multiple reporter transcription units (MRTUs) in 6-well plates using FuGene 6 reagent (Roche; 3 ml FuGene/1 mg DNA). The MRTU constructs are regulated by a cis-regulating element (promoter). […] A major difference between the CIS and TRANS system is that in CIS activities of endogenous TFs are measured, whereas the TRANS assay evaluates changes in activities of exogenous, chimeric NR-Gal4 proteins. […] At the end of 24 hour incubation, total RNA was isolated using TriZol reagent (Invitrogen). The isolated RNA is then reverse-transcribed using oligo(dT) primer and Mo-MLV reverse transcriptase (Invitrogen) with DNAse I (Ambion) treatment for 30 min. The one-tenth of the produced cDNA was amplified by PCR using Taq DNA polymerase (Invitrogen) and two reporter sequence-specific primers. The PCR products were fluorescently labeled by primer extension with 6-arboxyfluorescein (6-FAM) 5'-labeled reporter sequence-specific primer (2 min at 95 C, 20 s at 68 C and 10 min at 72 C) and these products were digested with 5U of HpaI (New England Biolabs) for 2h at 37 C. The fragments were purified using Qiaquick PCR columns (Qiagen), analyzed on an ABI 3130xL genetic analyzer (Applied Biosystems) with peak positions identified by using a set of X-rhodamine (ROX)-labeled MapMarker1000 molecular weight standards (BioVentures). The raw capillary electrophoresis data was processed using Attagraph software (Attagene).

Row | SMILES | outcome | AC50
1 | O=C1C=CC(=O)N1c1ccccc1 | inactive | –
2 | O=C1C=CC(=O)N1c1ccc(Cc2ccc(N3C(=O)C=CC3=O)cc2)cc1 | – | 22.7 µM (active)
3 | OCCC(O)CO (stereo not given) | inactive | –
4 | CC1=CCC2C(=O)OC(=O)C2C1 (stereo not given) | inactive | –
5 | FC(F)(F)C(F)(F)C(F)(F)C(F)(F)C(F)(F)C(F)(F)C(F)(F)CCI | inactive | –
6 | OCC(O)CC(F)(F)C(F)(F)C(F)(F)C(F)(F)F (stereo not given) | inactive | –
7 | CC(=O)c1ccccc1N | inactive | –
8 | CCOC(C=C(C)CCC=C(C)C)OCC | inactive | –
9 | CO[Si](CCCOCC1CO1)(OC)OC (stereo not given) | inactive | –
10 | C=C(C)CCCC | inactive | –
11 | COCCOCCC[Si](C)(O[Si](C)(C)C)O[Si](C)(C)C | – | 54.1 µM (active)
12 | C#CC(O)CCC (stereo not given) | inactive | –
13 | O=S(=O)(O)c1ccc(Cl)cc1 | inactive | –
14 | O=C(O)C(F)(F)C(F)(F)C(F)(F)C(=O)O | inactive | –
15 | CCOC(=O)CCC(C)=O | inactive | –
16 | CC(=O)C=O | inactive | –
17 | CNS(=O)(=O)C(F)(F)C(F)(F)C(F)(F)C(F)(F)C(F)(F)C(F)(F)C(F)(F)C(F)(F)F | inactive | –
18 | CC(C)(C)C(=O)C1C(=O)c2ccccc2C1=O | inactive | –
19 | CCOC(=O)CC(=O)C(F)(F)C(F)(F)F | inactive | –
20 | CCC(C)CO (stereo not given) | inactive | –

Row | SMILES | outcome | AC50
21 | CCOCOCC | inactive | –
22 | C=CC(=O)OCC(F)(F)C(F)(F)C(F)(F)C(F)(F)C(F)(F)C(F)(F)C(F)(F)C(F)F | – | 232 µM (active)
23 | CCC(Cc1c(I)cc(I)c(N)c1I)C(=O)O (stereo not given) | inactive | –
24 | CSc1ccc(Cl)cc1 | inactive | –
25 | CCC(=O)OC(C)c1ccccc1 (stereo not given) | inactive | –
26 | Brc1nc2ccccc2s1 | – | 100 µM (active)
27 | C=C(C)C(=O)OCC(F)(F)C(F)(F)C(F)(F)C(F)F | inactive | –
28 | CC(C)(C)c1cc(CCC(=O)NCCCCCCNC(=O)CCc2cc(C(C)(C)C)c(O)c(C(C)(C)C)c2)cc(C(C)(C)C)c1O | inactive | –
29 | N#CCCOCCC#N | inactive | –
30 | Cc1ccc(O)cn1 | inactive | –
31 | CC1CCCCC1 | inactive | –
32 | NCC(F)(F)C(F)(F)C(F)(F)C(F)(F)C(F)(F)C(F)(F)C(F)(F)C(F)(F)F | inactive | –
33 | Cc1ccc([N+](=O)[O-])c(C)c1 | inactive | –
34 | Cc1ccc2c(c1)OCC(=O)CO2 | inactive | –
35 | CC(O)C#CC(C)O (stereo not given) | – | 64.9 µM (active)
36 | NC(O)(C(F)(F)F)C(F)(F)F | inactive | –
37 | CCN(CC)c1ccc(C=O)cc1 | inactive | –
38 | O=C1c2ccccc2C(=O)c2c(Cl)cccc21 | inactive | –
39 | O=C(Cl)C(F)(F)C(F)(F)C(F)(F)C(F)(F)C(F)(F)C(F)(F)F | inactive | –
40 | O=C1OC(=O)c2ccc3c4c(ccc1c24)C(=O)OC3=O | inactive | –
